GLS inhibitor: inhibitors of human glutaminase (GLS); 0.21% of 410,000 active; GLS enzymatic activity, qHTS titration; Potency, µM (doses to about 45.5 µM), without a hit: at the highest dose activity change, negative = inhibition, hits mostly inhibitors; note: % is set by controls: 0 for no effect and ±100 for the full control effect
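hKGA in 45 mM KH2PO4 pH 8.2, 0.02% Tween-20 with pin-transferred compounds; 1 mM L-glutamine (stock) plus glutamate oxidase/HRP/Amplex Red coupling added. Fluorescence read initially and after 30 min at RT.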
JMJD2A Tudor: blocks the human JMJD2A Tudor domain | AlphaScreen JMJD2A-Tudor / H3K4me3 peptide binding | 4.4% of 390,000 active | O75164 | Potency, µM (top dose mostly 114 µM), inactives show at the top dose activity change, negative = inhibition, most hits filed as inhibitors | AID 504339; note: % is set by controls: 0 for no effect and ±100 for the full control effect; nearly all actives have a fitted effect of over 50% in size
G9a inh: G9a (human) methyltransferase inhibition | 8.8% of 350,000 active | G9a H3K9 monomethylation, AlphaScreen, 2 h | Q96KQ7 | Potency, µM (top dose mostly 102 µM), for inactives: at the highest dose activity, negative = inhibition, hits mostly inhibitors | AID 504332; note: % is set by controls: 0 for no effect and ±100 for the full control effect; nearly all actives have a fitted effect of over 75% in size
Target sequence (Q96KQ7 913-1193 limits assumed): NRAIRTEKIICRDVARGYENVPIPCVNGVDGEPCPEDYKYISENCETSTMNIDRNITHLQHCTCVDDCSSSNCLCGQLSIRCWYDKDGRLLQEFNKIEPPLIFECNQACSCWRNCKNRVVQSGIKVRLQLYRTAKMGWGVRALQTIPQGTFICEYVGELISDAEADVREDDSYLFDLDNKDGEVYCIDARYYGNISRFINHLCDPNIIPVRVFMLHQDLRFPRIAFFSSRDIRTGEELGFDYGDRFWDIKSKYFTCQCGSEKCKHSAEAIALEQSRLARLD
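Quantitative HTS format: methyltransferase activity on a biotin-tagged H3K9 peptide is measured by AlphaScreen, using a rabbit anti-monomethyl-H3K9 antibody with streptavidin donor and anti-IgG acceptor beads. Final levels are 20 nM enzyme, 500 nM peptide, 20 uM SAM; 2 h RT.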
HP1b chromo inh: blocks HP1-beta chromodomain binding to methylated histone tails; AlphaScreen HP1-beta / biotin-H3K9me3 peptide binding; Potency, µM (series often up to 114 µM), for the others: at the top dose activity change, negative = inhibition, actives largely listed as inhibitors; 0.56% of 390,000 active; note: nearly all actives have a fitted effect of over 70% in size
Target sequence (P83916 whole entry, looked up): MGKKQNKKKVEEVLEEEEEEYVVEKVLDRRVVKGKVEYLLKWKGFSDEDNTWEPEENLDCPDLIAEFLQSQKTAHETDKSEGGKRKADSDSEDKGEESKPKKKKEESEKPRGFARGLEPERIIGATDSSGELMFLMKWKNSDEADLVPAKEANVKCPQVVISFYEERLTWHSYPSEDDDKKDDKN
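HP1-beta protein (50 nM final) preincubated 30 min at room temperature with biotinylated H3(1-18)K9me3 peptide (50 nM) in PBS pH 7.4, 0.01% Tween-20, then compound added for 30 min. AlphaScreen streptavidin donor/nickel chelate acceptor beads (10 ug/mL final), 30 min dark, luminescence read.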
BAZ2B inh: BAZ2B (human) inhibition; AlphaScreen BAZ2B-H3K14Ac peptide displacement; 4.4% of 360,000 active; Q9UIF8; Potency, µM (highest dose often 114 µM), without a hit: at the highest dose activity change, negative = inhibition, actives largely listed as inhibitors; note: % is set by controls: 0 for no effect and ±100 for the full control effect; nearly all actives have a fitted effect of over 60% in size
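AlphaScreen displacement of biotin-H3(5-23)K14Ac peptide (50 nM final) from BAZ2B (50 nM final) in PBS pH 7.4, 0.01% Tween-20; complex preformed 30 min RT, then compounds (top 110 uM) 30 min RT, beads 20 min dark.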
Starred values were filed as active, the others as inactive; ? = inconclusive; . = not tested or not shown; ! = not active in a repeat; [ ] = another dose, or the depositor's remark. Only some compounds are listed: those with a hit (about 10% of all), similar ones and a draw of the others. Calls come from the whole dose curve; as a rule, active = well fitted curve in the direction sought with a large enough effect; inconclusive = small, poorly fitted or top-dose-only effect, or another doubt; inactive = no such curve, though single readings can be large; an effect the other way counts as inactive or inconclusive. Potency is the fitted concentration of half-maximal effect.

SMILES	GLS inhibitor	JMJD2A Tudor	G9a inh	HP1b chromo inh	BAZ2B inh
Brc1cc2c(cc1/C=N/Nc1nc3ccccc3s1)OCO2	14%	-28%	25%	23%	1%
COC(=O)c1ccccc1NC(=O)c1sc(=S)n(C)c1N	-13%	-6%[11.4 µM]	7.9µM*	?	-36%
O=c1cc(CO)oc(CN2CCN(c3ccccc3)CC2)c1O	41%	50µM*	22µM*	-6%	-31%
Oc1ccc2c(c1)OCC1(O)Cc3cc(O)c(O)cc3C21 (centres undefined)	?	20µM*	-115%[2.33 µM]	?	.
CCN1CCCC(OC(=O)C(c2ccccc2)c2ccccc2)C1 (centres undefined)	-5%	-27%	-27%[59 µM]	-3%	5%
O=C(Nc1ccc2oc(-c3cccnc3)nc2c1)c1ccc(-c2ccccc2OC(F)(F)F)o1	1%	-11%	-3%[59 µM]	47%	1%
Cc1nn(CC(=O)NCCc2ccco2)c(=O)c2nn(-c3ccccc3)c(C)c12	-3%	-33%	?	4%[57 µM]	?
COCCn1cnc2c1-c1ccc(OC)c(c1)OC/C=C\COc1cccc-2c1	.	?	.	-25%	.
COc1ccc(COC(=O)Nc2c(SC)nsc2SC)cc1	-3%	-9%	-31%	35%	5%
O=C(CCCC(=O)N1CCCc2ccccc21)N1CCCc2ccccc21	10%	-9%	21%	27%	10%
CCN(CC)c1ccc(C(NC(=O)C(C)C)c2ccc3cccnc3c2O)cc1 (centres undefined)	21%	.	.	.	.
Cc1cc(/C=C2/C(=N)N3C(=NC2=O)SN=C3S(C)(=O)=O)c(C)n1-c1ccc(F)cc1	12%	-24%	40µM*	16%	.
COc1cccc(C(=O)N2CCN(C3CCN(Cc4ccccc4)CC3)CC2)c1OC	7%	0.79µM*	?	22µM*	18µM*
Cc1ccc(-n2c(-c3nn(C)cc3Cl)n[nH]c2=S)cc1	2%	8.9µM*	3.2µM*	27%	2%
COc1ccc(-c2noc(CCC(=O)NCc3cccnc3)n2)cc1OC	0%	12%[57.1 µM]	71µM*	46%	5%
Cc1[nH]n(-c2ccccc2)c(=O)c1C(C[N+](=O)[O-])c1ccc(Cl)cc1 (centres undefined)	?	?	?	7%	?
Cc1ccc(C)c(OCC(=O)Nc2ccc(S(=O)(=O)Nc3onc(C)c3C)cc2)c1	4%	-6%	-28%[59 µM]	17%	-23%
CC(=O)N[C@@H](C=O)[C@@H](O)[C@H](O)[C@H](O)CO	4%	.	-1%[59 µM]	.	.
Cc1ccc(NCc2ccccc2O)cc1C	4%	50µM*	?	?	?
C=CCSC1=C(C#N)C(c2ccccc2C)CC(=O)N1 (centres undefined)	-7%	4%	-8%[12.7 µM]	26%	13%
CC1=C(/C=C/C(C)=C/C=C/C(C)=C/C(=O)Nc2ccc(O)cc2)C(C)(C)CCC1	0%	50µM*	13µM*!	?	-31%
Cc1ccc(-n2nc(C(=O)N3CCC(C)CC3)c(=O)n(C)c2=O)cc1	-14%	-4%	0%[59 µM]	21%[57 µM]	1%
O=C(NCC(c1ccco1)N1CCCC1)c1ccc(Cl)c(S(=O)(=O)N2CCc3ccccc32)c1 (centres undefined)	14%	?	0%[12.7 µM]	-29%	?
O=C(COC(=O)c1ccccc1NCCO)NCCc1ccccc1	3%	-3%	10%[0.501 µM]	14%	1%
COc1ccc(/C=C2\CC/C(=C\c3ccc(OC)c(OC)c3)C2=O)cc1OC	5%	?	?	-22%	20µM*
SMILES	GLS inhibitor	JMJD2A Tudor	G9a inh	HP1b chromo inh	BAZ2B inh
O=C1C2CCCN2C(c2ccc(F)cc2)N1c1nccs1 (centres undefined)	11%	20µM*	-31%[12.7 µM]	19%	?
O=C(COc1ncnc2ccccc12)N1CCN(c2ccccc2)CC1	4%	-18%	50µM*	7%	-17%
O=C(Nc1cccc(N2CCCC2)c1)c1cccs1	2%	?	3.2µM*	?	?
CC(C)CCOc1ccc(C(=O)CCNC(C)C(=O)O)cc1 (centres undefined)	.	.	5.6µM*	.	-2%
O=C(OCC#CCSc1nnc(-c2cccc3ccccc23)o1)c1ccc(Br)cc1	0%	38%	-2%[12.7 µM]	85%	22%
CCOc1ccc(NC(=O)CN(C)C(=O)c2ccccc2CCc2ccccc2)cc1OCC	-4%	-33%	56µM*	40%	-3%
O=C(Nc1ccccc1)N1CCCC2CCCCC21 (centres undefined)	4%	-9%	-22%	34%	-6%
CNC(=O)C(=O)Nc1cc2c3c(c1)C(C)C(=O)N3CCC2 (centres undefined)	-2%	-2%	1.4µM*	30%	-23%
Cc1ccc(-n2c(O)c(C=Nc3ccccc3-c3n[nH]c(=S)[nH]c3=O)c3ccccc3c2=O)c(C)c1	11%	45µM*	?	?	40µM*
N#CC1=C(S)N(c2ccccc2)C(c2ccco2)NC1=O (centres undefined)	-2%	-1%	28µM*	45%	?
O=C1/C(=C/c2ccc(N3CCOCC3)o2)SC(=Nc2ccccc2)N1CCc1c[nH]c2ccccc12	?	?	?	-38%	?
COc1ccc(C2c3[nH]c4ccccc4c3C[C@H]3C(=O)N(C4CCN(Cc5ccccc5)CC4)CC(=O)N23)cc1OC (some centres undefined)	-8%	?	13µM*	-7%	?
COc1ccc(/C=N/NC(=O)c2[nH]c3ccc(Cl)cc3c2-c2ccccc2)c(C(=O)O)c1OC	-18%	?	-21%	0%	-26%
Cc1cc(C(=O)CSc2nc(N)cc(N)n2)c(C)n1C1CC1	-7%	?	?	-21%	-25%
CC(C)(C)CC(=O)Nc1nnc2n1CCS2	-8%	-8%	38%[59 µM]	14%[57 µM]	-4%
Cn1c(=O)n(C/C=C/c2ccccc2)c(=O)c2c1nc1n2CCN1c1ccccc1	5%	-26%	5%[59 µM]	43%	-21%
O=C(Nc1nccs1)c1cc(-c2ccccc2)nc2ccccc12	1%	-34%	3%[59 µM]	11%	-38%
c1ccc2c(c1)ncn2CCOCCOCCn1cnc2ccccc21	22%	-18%	?	25%	71µM*
COc1ccc(NC(=S)NCCc2c(C)[nH]c3ccc(OC)cc23)cc1	11%	?	50µM*	-23%	.
COCC(C)n1c(C)cc(C(=O)CSc2nc(C)c(C)c(C)n2)c1C (centres undefined)	2%	-34%	-33%[12.7 µM]	12%	?
CC(C)=C[C@@H]1C[C@H](C)[C@H]2CC[C@H](C)c3c(O)c(O)c(C)c1c32	?	40µM*	6%[0.501 µM]	?	56µM*
Cc1cc(/C=C(\C#N)C(=O)NCc2ccccc2)c(C)[nH]1	-4%	.	.	.	.
COC(=O)c1ccccc1COc1cccn2c(N(C)C(=O)CCC3CCCC3)c(C)nc12	-6%	.	.	.	.
O=C(c1cccs1)N1CCc2c([nH]c3ccccc23)C1c1ccccn1 (centres undefined)	13%	?	45µM*	-1%	?

High-throughput results from PubChem BioAssay.
